# Reference: PubChem BioAssay
# Calls of active or inactive are those of the source.
# Columns and labels:
# Albumin (Bos taurus) = Albumin (Bos taurus) (UniProt P02769); experiment: compounds binding labelled BSA control protein – biochemical, small-molecule microarray, Alexa647 label, 635/667 nm fluorescence, artefact control for SMM control protein annotation, profiling panel (AID 1118); details: BSA-A647 binding, fluorescence 635 nm, higher = more signal;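 note: score merges 667 nm emission intensity and signal-to-noise per printed compound spot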
# Albumin (Bos taurus), sequence (P02769 whole entry, looked up): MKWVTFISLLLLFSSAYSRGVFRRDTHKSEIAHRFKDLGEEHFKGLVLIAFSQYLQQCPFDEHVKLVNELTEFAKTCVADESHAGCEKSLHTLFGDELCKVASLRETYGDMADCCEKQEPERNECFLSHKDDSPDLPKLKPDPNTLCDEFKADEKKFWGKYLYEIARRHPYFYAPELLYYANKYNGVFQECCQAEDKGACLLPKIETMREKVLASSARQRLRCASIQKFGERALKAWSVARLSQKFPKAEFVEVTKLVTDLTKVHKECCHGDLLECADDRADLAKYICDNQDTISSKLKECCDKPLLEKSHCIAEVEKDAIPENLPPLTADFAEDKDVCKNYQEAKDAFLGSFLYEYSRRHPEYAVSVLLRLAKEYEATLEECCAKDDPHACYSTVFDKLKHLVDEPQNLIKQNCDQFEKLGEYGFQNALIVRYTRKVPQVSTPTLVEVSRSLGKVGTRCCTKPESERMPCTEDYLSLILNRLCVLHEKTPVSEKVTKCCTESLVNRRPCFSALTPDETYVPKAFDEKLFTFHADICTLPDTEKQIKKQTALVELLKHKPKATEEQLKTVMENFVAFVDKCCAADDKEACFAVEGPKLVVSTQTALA
# [1] = probe aXIP binding to arrayed compounds – biochemical, NeuroSMM set, 635/667 nm fluorescence, primary screen (AID 1119); details: small-molecule microarray, higher = more signal, called active from +8 up or from −8 down;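 note: probe is the protein aXip251-270 applied at 1 µg/mL to compound-printed slides; binding of probe to printed compounds measured as 667 nm fluorescence plus signal to noise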
# [2] = probe aNOTCH3 binding on compound microarray – biochemical, small-molecule microarray, 635/667 nm fluorescence, primary screen (AID 1120); details: higher = more signal;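 note: probe is a biotin-tagged antibody raised against NOTCH3 rather than NOTCH3 protein; score merges spot fluorescence near 667 nm with spot signal to noise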
# [3] = probe aNOTCH2 binding on compound microarray – biochemical, small-molecule microarray, 635/667 nm fluorescence, primary screen (AID 1121); details: higher = more signal;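 note: score merges feature fluorescence read at 667 nm with its signal to noise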
# [4] = target: Carbonic anhydrase 2 (Homo sapiens) (UniProt P00918); experiment: compounds binding carbonic anhydrase 2 – biochemical, small-molecule microarray, Alexa647-labelled CAII, profiling panel (AID 1122); details: CAII-A647 binding fluorescence, higher = more signal
# [5] = COS7 lysate on small-molecule microarray, probe aHis, 635 nm (AID 1123); details: COS7 cell lysate, fluorescence, higher = more signal;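 note: z-score combines 667nm fluorescence intensity with signal-to-noise per printed compound spot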
# [6] = probe aLAP1 signal on lysate-treated microarray – cell lysate, small-molecule microarray, COS7 lysate, primary screen (AID 1124); details: probe aLAP1, fluorescence, higher = more signal;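 note: lysate comes from COS7 cells expressing LAP1 and is applied at 0.3 µg/mL; score merges spot fluorescence near 667 nm with signal-to-noise over triplicate slides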
# Sam68 (KHDRBS1) = experiment: compounds binding KHDRBS1 protein – biochemical, small-molecule microarray, 635 nm fluorescence, primary screen (AID 1125); details: higher = more signal;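 note: score merges 667 nm channel intensity with signal to noise over triplicate slides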
# [7] = tested on: Chordin-like protein 2 (CHRDL2); experiment: compounds binding chordin-like 2 – biochemical, small-molecule microarray, 635 nm fluorescence, primary screen (AID 1126); details: fluorescence 635 nm, higher = more signal;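 note: printed compound slides probed with Chrdl2 protein at 4 µg/mL for 1 h at 4 C; score merges 667 nm emission intensity with signal to noise over three replicate slides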
# [8] = target: Concanavalin-A (Canavalia ensiformis) (UniProt P02866); experiment: compounds binding concanavalin A lectin – biochemical, small-molecule microarray, Alexa647 label, 635 nm, artefact control for SMM control protein annotation, primary screen (AID 1127); details: ConA-A647 binding fluorescence, higher = more signal;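 note: z combines 667 nm emission intensity with signal-to-noise across three replicate slides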
# Concanavalin-A (Canavalia ensiformis), sequence (P02866 whole entry, looked up): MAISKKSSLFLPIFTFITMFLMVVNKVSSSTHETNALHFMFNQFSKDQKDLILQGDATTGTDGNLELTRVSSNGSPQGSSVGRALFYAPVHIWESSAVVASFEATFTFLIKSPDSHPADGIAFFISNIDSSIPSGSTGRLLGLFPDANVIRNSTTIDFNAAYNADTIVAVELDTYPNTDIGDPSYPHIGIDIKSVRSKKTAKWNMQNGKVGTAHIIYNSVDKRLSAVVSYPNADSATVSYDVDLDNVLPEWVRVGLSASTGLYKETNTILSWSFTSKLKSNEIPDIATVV
# [9] = compounds binding Alexa647 anti-His antibody – biochemical, small-molecule microarray, 635 nm fluorescence, artefact control for SMM control protein annotation, primary screen (AID 1128); details: higher = more signal;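 note: score merges feature fluorescence with signal-to-noise for each printed compound spot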
# [10] = tested on: Human papillomavirus type 1a E7 protein (residues 1-88); experiment: HPV1a E7 small-molecule binders, primary screen, biochemical, small-molecule microarray, residues 1-88, 635 nm (AID 1129); details: small-molecule microarray binding, fluorescence 635 nm; higher = more signal
# [11] = target: Focal adhesion kinase 1 (Homo sapiens) (UniProt Q05397); experiment: PTK2 protein binding on printed compound slides – biochemical, small-molecule microarray, 635/667 nm fluorescence, BSA, DTT, primary screen (AID 1130); details: 635 nm fluorescence, higher = more signal;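 note: composite of spot emission at 667 nm and signal to noise over triplicate slides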
# Focal adhesion kinase 1 (Homo sapiens), sequence (Q05397 whole entry, looked up): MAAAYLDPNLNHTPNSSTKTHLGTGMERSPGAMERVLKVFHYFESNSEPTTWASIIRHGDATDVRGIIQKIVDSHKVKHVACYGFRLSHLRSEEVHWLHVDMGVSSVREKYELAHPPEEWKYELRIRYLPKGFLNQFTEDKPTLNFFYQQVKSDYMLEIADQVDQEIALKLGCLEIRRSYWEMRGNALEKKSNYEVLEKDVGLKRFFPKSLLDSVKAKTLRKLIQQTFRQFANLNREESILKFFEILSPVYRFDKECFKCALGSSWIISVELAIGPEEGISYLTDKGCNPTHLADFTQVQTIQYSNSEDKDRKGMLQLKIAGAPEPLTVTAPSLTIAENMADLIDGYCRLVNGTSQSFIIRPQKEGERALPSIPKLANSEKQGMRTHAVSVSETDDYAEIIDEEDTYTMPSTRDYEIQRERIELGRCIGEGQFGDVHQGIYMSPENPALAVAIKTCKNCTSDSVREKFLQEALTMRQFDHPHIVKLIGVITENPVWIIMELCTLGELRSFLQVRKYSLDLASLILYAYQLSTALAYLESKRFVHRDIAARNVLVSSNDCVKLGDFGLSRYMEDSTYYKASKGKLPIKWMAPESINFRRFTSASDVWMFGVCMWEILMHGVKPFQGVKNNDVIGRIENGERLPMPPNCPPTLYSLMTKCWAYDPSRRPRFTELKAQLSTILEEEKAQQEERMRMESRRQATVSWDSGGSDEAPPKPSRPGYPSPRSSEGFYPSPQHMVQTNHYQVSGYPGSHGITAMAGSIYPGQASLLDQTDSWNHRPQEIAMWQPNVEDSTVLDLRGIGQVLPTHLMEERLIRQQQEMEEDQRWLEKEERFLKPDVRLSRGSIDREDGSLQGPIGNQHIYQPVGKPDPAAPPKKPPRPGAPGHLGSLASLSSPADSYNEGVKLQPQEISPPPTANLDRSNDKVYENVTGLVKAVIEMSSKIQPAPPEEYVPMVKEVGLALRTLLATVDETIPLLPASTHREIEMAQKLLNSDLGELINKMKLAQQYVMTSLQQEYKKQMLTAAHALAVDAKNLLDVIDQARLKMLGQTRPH
# [12] = tested on: Fibrinogen (Alexa647-labelled); experiment: Alexa647-fibrinogen binding to printed small molecules – biochemical, small-molecule microarray, 635/667 nm fluorescence, artefact control for SMM control-protein annotation, profiling panel (AID 1131); details: fibrinogen-A647 binding fluorescence, higher = more signal;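 note: z-score merges 667 nm fluorescence with per-spot signal-to-noise over triplicate slides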
# [13] = target: Follistatin (Homo sapiens) (UniProt P19883); experiment: FST protein binding to printed compounds – biochemical, small-molecule microarray, 635/667 nm fluorescence, primary screen (AID 1132); details: 635 nm fluorescence, higher = more signal
# Follistatin (Homo sapiens), sequence (P19883 whole entry, looked up): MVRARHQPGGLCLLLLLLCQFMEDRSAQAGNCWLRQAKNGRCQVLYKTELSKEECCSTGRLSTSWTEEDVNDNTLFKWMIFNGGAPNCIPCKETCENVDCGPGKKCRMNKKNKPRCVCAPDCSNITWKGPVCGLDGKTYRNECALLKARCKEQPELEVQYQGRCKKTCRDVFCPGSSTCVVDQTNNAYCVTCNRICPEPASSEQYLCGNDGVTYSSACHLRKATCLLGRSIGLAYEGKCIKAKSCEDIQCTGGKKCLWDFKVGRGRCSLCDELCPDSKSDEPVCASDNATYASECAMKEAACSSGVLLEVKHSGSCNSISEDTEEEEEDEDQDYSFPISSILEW
# [14] = target: Fibroblast growth factor 2 (Homo sapiens) (UniProt P09038); experiment: basic fibroblast growth factor binding to printed compounds – biochemical, small-molecule microarray, 635/667 nm fluorescence, primary screen (AID 1133); details: FGF2, fluorescence 635/667, higher = more signal
# Fibroblast growth factor 2 (Homo sapiens), sequence (P09038 whole entry, looked up): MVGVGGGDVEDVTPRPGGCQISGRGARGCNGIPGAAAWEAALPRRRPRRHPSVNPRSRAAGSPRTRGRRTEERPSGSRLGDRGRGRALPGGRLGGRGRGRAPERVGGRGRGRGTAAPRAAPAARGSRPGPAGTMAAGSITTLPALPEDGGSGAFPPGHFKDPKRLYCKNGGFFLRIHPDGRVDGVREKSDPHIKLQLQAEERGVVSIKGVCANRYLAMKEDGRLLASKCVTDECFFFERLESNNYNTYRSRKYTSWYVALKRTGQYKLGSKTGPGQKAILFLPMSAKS
# [15] = JC-1 mitochondrial potential readout, lung cancer cells – cell-based, A549, JC-1 fluorescence, basal, 24 h, 100 nL, profiling panel (AID 1138); details: higher = more signal;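 note: A549 lung adenocarcinoma cells under basal conditions with no added stimulus; test concentration not given here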
# Lefty1 = Lefty1 protein binding to printed compounds – biochemical, small-molecule microarray, 635/667 nm fluorescence, primary screen (AID 1139); details: fluorescence 635/667, higher = more signal
# [16] = tested on: wheat germ agglutinin (Triticum aestivum), Alexa647-labelled; experiment: Alexa647-WGA lectin binding to printed small molecules – biochemical, small-molecule microarray, 635/667 nm fluorescence, artefact control for SMM control-protein annotation, profiling panel (AID 1140); details: WGA-A647 binding, 635 nm fluorescence, higher = more signal;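 note: score merges 667 nm feature emission with signal to noise over triplicate slides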
# [17] = target: Luciferin 4-monooxygenase (Photinus pyralis) (UniProt P08659); experiment: inhibition of purified Photinus pyralis luciferase – biochemical, luminescence, purified enzyme, 2006 set, primary screen (AID 1141); details: purified firefly luciferase, SteadyGlo luminescence, 30 min; higher = more signal, called active from +8 up or from −8 down;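 note: cell-free assay with purified firefly luciferase at 100 ng per well in PBS; test concentration not given here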
# Luciferin 4-monooxygenase (Photinus pyralis), sequence (P08659 whole entry, looked up): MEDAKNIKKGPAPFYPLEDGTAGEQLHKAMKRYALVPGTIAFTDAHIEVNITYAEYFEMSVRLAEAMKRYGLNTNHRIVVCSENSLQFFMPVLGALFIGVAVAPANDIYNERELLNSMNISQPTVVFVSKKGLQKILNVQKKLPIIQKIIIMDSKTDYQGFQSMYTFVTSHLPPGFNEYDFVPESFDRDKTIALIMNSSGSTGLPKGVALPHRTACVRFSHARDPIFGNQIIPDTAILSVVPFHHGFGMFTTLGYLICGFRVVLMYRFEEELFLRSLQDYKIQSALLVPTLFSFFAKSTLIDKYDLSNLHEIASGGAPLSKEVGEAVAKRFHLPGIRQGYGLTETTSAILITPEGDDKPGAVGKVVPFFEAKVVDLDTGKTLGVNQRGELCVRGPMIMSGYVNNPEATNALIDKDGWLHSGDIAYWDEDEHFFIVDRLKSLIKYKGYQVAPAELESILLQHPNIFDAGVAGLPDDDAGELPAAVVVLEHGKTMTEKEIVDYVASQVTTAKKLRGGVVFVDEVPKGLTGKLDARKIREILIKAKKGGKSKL
Compound,composite z-score (Albumin (Bos taurus)),composite Z-score [1],composite z-score [2],composite z-score [3],composite z-score [4],composite z-score [5],composite z-score [6],composite z-score (Sam68 (KHDRBS1)),composite z-score [7],composite z-score [8],composite z-score [9],composite z-score [10],composite z-score [11],composite z-score [12],composite z-score [13],composite z-score [14],z-score [15],composite z-score (Lefty1),composite z-score [16],z-score [17]
CC1=C([C@H](O)CCc2ccccc2)[C@H](CO)[C@@H]2C(=O)N(C)C(=O)[C@@H]2C1,0.361,-0.297 (inactive),0.0313,0.0592,0.125,0.58,0.244,0.535,0.557,0.476,0.32,-0.183,0.332,0.431,0.172,0.227,1.48,0.475,0.133,-1.01 (inactive)
COc1cc2c(cc1OC)CN(C(=O)[C@@H]1[C@H]3C(=O)O[C@H](c4ccccc4)[C@H](c4ccccc4)N3[C@H](c3ccc(OCCO)cc3)[C@@]13C(=O)Nc1ccc(C#CC4(O)CCCCCC4)cc13)CC2,0.872,0.266 (inactive),0.398,-0.166,0.543,2.03,0.514,1.32,0.978,1.13,0.367,1.18,-0.226,0.966,1.41,1.13,-0.989,1.38,0.831,-7.42 (inactive)
CC(C)N1CC=CC23O[C@@H]4C=CCOC(=O)[C@@H]4[C@H]2C(=O)N(CCCO)[C@@H]3C1=O (stereo not given in full),1.05,2.17 (inactive),-0.145,-0.118,0.863,2.76,0.633,0.234,-0.73,0.234,1.59,0.672,1.01,-1.14,-0.0511,-0.849,-0.384,-0.133,-0.17,-3.85 (inactive)
CCC(CC)C(O)C1C=CC2C(=O)N(c3ccccc3)C(=O)C2N1Nc1ccc(C(C)C)cc1 (stereo not given),0.682,0.15 (inactive),0.213,0.197,0.691,2.24,0.359,1.3,-0.0149,0.922,0.489,1.22,0.902,0.978,1.01,0.524,-0.202,0.0342,1.08,-1.58 (inactive)
CCCCCCc1nc(C2CC2)cc2c1[Si](C(C)C)(C(C)C)OC2,-0.858,0.289 (inactive),-0.197,-0.176,-0.513,-0.535,-0.0031,-0.826,-0.463,-0.334,-1.08,-1.14,-0.295,0.691,-0.706,-0.644,-1.37,-0.568,-0.222,0.766 (inactive)
O=C1O[C@@H](c2ccccc2)[C@@H](c2ccccc2)N2[C@@H](c3ccc(OCCO)cc3)[C@]3(C(=O)Nc4ccccc43)[C@@H](C(=O)O)[C@H]12,-0.0883,-0.24 (inactive),1.09,0.464,0.745,1.03,0.741,0.428,-0.12,0.539,2.37,0.177,-0.0546,0.679,0.197,-0.406,-0.75,0.044,0.125,-1.43 (inactive)
C[N+](C)(C)CCCCCCNC(=O)[C@H]1C[C@H]2C(=O)N[C@@H](Cc3ccccc3)C(=O)N2[C@H]1c1ccc(O)cc1,-0.459,-0.505 (inactive),-0.0471,-0.137,0.4,1.05,0.0686,0.479,1.37,0.547,1.32,0.0251,-0.208,-0.222,1.34,0.916,0.0402,1.34,0.112,-0.555 (inactive)
C=C(CCCC)/C(=C/C[C@@H](OC(=O)c1ccncc1)c1ccccc1OCCO)c1cnc2ccccc2c1,0.459,-0.869 (inactive),0.28,-0.105,0.719,0.457,0.603,1.3,0.924,1.07,0.433,1.12,0.0585,0.963,1.44,1.43,1.34,1.61,1.17,-0.514 (inactive)
COc1ccc(CCNC(=O)[C@@H]2c3ccccc3C(=O)N(Cc3cc(C(F)(F)F)cc(C(F)(F)F)c3)[C@H]2c2ccc(CO)cc2)cc1,-0.329,-0.586 (inactive),-0.208,-0.149,0.681,0.84,0.566,1.14,-0.571,0.425,2.15,0.102,-0.152,0.629,0.255,-0.258,1.95,-0.297,0.985,-1.16 (inactive)
O=C(NCC(F)(F)F)[C@@H]1c2ccccc2C(=O)N(Cc2cc(F)cc(C(F)(F)F)c2)[C@H]1c1ccc(CO)cc1,-0.463,0.57 (inactive),-0.355,-0.0644,0.295,0.837,-0.0879,-0.639,-1.11,-0.236,0.44,-0.178,-0.385,-0.78,-0.682,-0.843,-1.37,-1.24,-0.948,1.08 (inactive)
CN1C(=O)C2C=CC(C(O)c3cccc4ccccc34)N(N3CCCCC3)C2C1=O (stereo not given),0.918,0.353 (inactive),0.246,0.0502,0.586,2.75,0.59,1.31,-0.227,1.17,2.11,1.15,0.127,0.853,1.23,0.225,-0.0645,0.789,1.3,-0.848 (inactive)
C=C(/C(=C/C[C@H](OC(C)=O)c1cccc(OCCO)c1)c1cnc2ccccc2c1)C(C)C,0.195,0.896 (inactive),0.0701,-0.0859,0.547,0.276,-0.313,0.615,1.05,0.689,-0.373,0.68,0.151,-0.325,1.36,0.429,1.61,1.08,0.961,-1.19 (inactive)
C=CC[C@]1(C(=O)O)COC(c2ccc(OCCCO)cc2)=N1,0.157,0.0512 (inactive),-0.0967,-0.222,0.969,1.14,0.308,0.343,0.422,-0.427,1.53,0.205,-0.0931,0.219,0.372,-0.105,0.0454,0.378,0.342,-0.497 (inactive)
C[C@@H]1NC(=O)[C@@]23C(=O)N[C@@H](Cc4ccccc4)C2[C@H](C)[C@@]2(C)O[C@H]2C3/C=C/C/C=C\CNC(=O)[C@@H]2CCCN2C1=O (stereo not given in full),-0.397,-0.433 (inactive),-0.078,-0.139,0.742,-0.0175,-0.11,-1,0.18,-0.327,0.104,-0.715,-0.178,-1.12,0.148,-0.197,0.0238,0.0216,-0.628,0.0545 (inactive)
COc1ccc([Si](C)(C)[C@H]2[C@H](CCn3cc([C@H](O)c4ccccc4)nn3)O[C@@]3(C(=O)N(Cc4ccc(N5C(=O)c6cccc7cccc5c67)cc4)c4ccccc43)[C@@H]2C)cc1,-0.601,0.389 (inactive),-0.165,-0.14,0.193,0.769,0.838,0.131,-0.803,0.115,0.107,0.0893,-0.254,-0.153,-0.185,0.768,2.81,-0.0986,0.0681,-1.19 (inactive)
CCOC(=O)C[C@H]1[C@H](OC(=O)c2cc3ccccc3oc2=O)[C@@H](NC(=O)c2ccc(-c3ccccc3)cc2)c2cc(OCCCO)ccc2N1C(=O)c1ccc2ccccc2n1,0.111,0.6 (inactive),0.0864,-0.147,0.4,0.837,0.205,1.32,0.492,0.708,1.04,1.15,0.553,0.458,1.11,0.485,-0.408,0.964,0.543,0.778 (inactive)
O=C1NC(=O)C2C1C=CC(C(O)CCc1ccccc1)N2Nc1ccc(Cl)cc1Cl (stereo not given),0.709,0.118 (inactive),-0.142,0.345,0.79,2.25,0.925,0.969,-1.3,-0.0165,0.371,1.18,1.11,0.363,0.0611,-0.83,-0.267,-0.556,1.07,0.369 (inactive)
